Chlamy TAG: inducers of TAG accumulation in Chlamydomonas, primary screen, qHTS, Chlamydomonas reinhardtii; 44,000 compounds, 0.84% hits; calls only at 10 µM (by protocol); AID 1159537, 2015; Nile Red fluorescence, 72 h; call rule not given here;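 also: hits raise Nile Red signal meaning more stored TAG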
Of the large screens only hits and unclear results are named; the others gave an inactive call. The sample as a whole holds a higher share of hits than the screen did.

CCCOc1ccc(C(=O)Nc2ccc(S(=O)(=O)Nc3ncccn3)cc2)cc1	none
CC(C)c1ccc(CN2CCOCC2)cc1	Chlamy TAG active
Cc1cc(C)c(NC(=O)COc2ccccc2[N+](=O)[O-])c(C)c1	Chlamy TAG active
CCCCOc1cc(N)ccc1NS(=O)(=O)c1ccc(C)cc1	none
Cc1ccccc1OCC(=O)Nc1ccccc1[N+](=O)[O-]	none
CC1(C)CC(NC(=O)CC(c2ccccc2)c2ccccc2)CC(C)(C)N1	none
Clc1ccc(CN2CCOCC2)cc1Cl	none
COc1ccccc1N1CCN(C2CCN(Cc3cccc(C)c3)CC2)CC1	Chlamy TAG active
Cc1cc2nc(-c3ccc(NC(=O)c4ccccc4[N+](=O)[O-])cc3)oc2cc1C	none
O=C(c1cccnc1)N(Cc1ccccc1)c1cccc([N+](=O)[O-])c1	none
O=C(CN1CCCCC1)Nc1ncc(Cc2ccc(Br)cc2)s1	Chlamy TAG active
O=C(Cc1ccccc1)Nc1ccc(S(=O)(=O)N2CCCCCC2)cc1	none
COc1cccc(CNC23CC4CC(CC(C4)C2)C3)c1	none
Cc1ccc(CSc2nccc(=O)[nH]2)cc1	none
COc1ccc(OC)c(NC(=O)CSc2ccc(C)cc2)c1	none
O=C(Nc1nc(-c2ccc([N+](=O)[O-])cc2)cs1)c1ccc(Cl)cc1Cl	none
CC(C)(C)c1cc(C2C(C#N)=C(N)OC3=C2C(=O)c2ccccc2C3=O)cc(C(C)(C)C)c1O (configuration not stated)	none
O=C(CN1CCCCCC1)Nc1cccc2c1OCO2	none
COc1ccc(CN2CCCC(O)C2)cc1C (configuration not stated)	none
COc1ccccc1N1CCN(C2CCN(CCCc3ccccc3)CC2)CC1	none
CCOc1cc(CN2CCN(c3ccccc3OC)CC2)ccc1OC	none
C1CCCN(C2CCN(C3CC4CCC3C4)CC2)CC1 (configuration not stated)	none
c1ccc(CN2CCC(N3CCN(C4CC5CCC4C5)CC3)CC2)cc1 (configuration not stated)	Chlamy TAG active
Cc1cc(OCC(=O)Nc2cccc(Cl)c2Cl)ccc1Cl	none
COc1cc2c(cc1OC)CN(Cc1cccc(F)c1)CC2	none
CC(C)c1ccc(NS(=O)(=O)c2cccs2)cc1	none
Cc1cc(-c2nc(-c3ccccn3)no2)ccc1[N+](=O)[O-]	none
COc1ccc(N2CCN(C(=O)c3ccc(CN4CCc5ccccc5C4)cc3)CC2)cc1	none
Cc1cc(C)c(S(=O)(=O)NCCCN2CCOCC2)cc1C	none
CCCC(=O)Nc1cc(OC)c(Cl)cc1OC	none
COc1ccc(S(=O)(=O)N(CC(=O)N[C@@H]2CCCC[C@H]2O)c2ccc(C)cc2)cc1OC	none
Cc1cc(C)cc(NS(=O)(=O)c2cccs2)c1	none
CC(C)c1ccc(CN2CCC(O)CC2)cc1	none
CC(Cc1ccccc1)NC(=O)CC(c1ccccc1)c1ccccc1O (configuration not stated)	none
COc1ccc(CN(C)C2CCCCC2)cc1C	Chlamy TAG active
C=CCc1cc(OC)ccc1OCCCCn1ccnc1	none
COc1cc(NC(=O)C(Cl)Cl)c(OC)cc1Cl	Chlamy TAG active
CCOC(=O)N1CCN(CC(O)COc2ccc(Cl)cc2Cl)CC1 (configuration not stated)	none
COc1ccc(-n2c(SCC(=O)c3ccc(Cl)cc3)nc3ccccc3c2=O)cc1	none
CC(C)C(NS(=O)(=O)c1cccs1)C(C)C	Chlamy TAG active
COc1ccc(N2CCN(Cc3cccnc3)CC2)cc1	none
CCN(CC)C(=O)c1c(NC(=O)c2ccccc2)sc2c1CCCC2	none
COc1cc(OC)c(OC)cc1CN1CCC(N2CCN(c3ccccc3OC)CC2)CC1	none
O=[N+]([O-])c1ccccc1CN1CCC(N2CCCCC2)CC1	none
COc1ccc(Nc2nc(N)nc(CN(C)C3CCCCC3)n2)cc1	none
COc1ccc(CC(=O)NC2CCCC2)cc1	none
COc1ccccc1CC(=O)NC1CC(C)(C)NC(C)(C)C1	none
CCOc1ccc(C2C(C(=O)c3ccco3)=C(O)C(=O)N2c2ncccn2)cc1 (configuration not stated)	none
COc1ccc(NC(=O)c2ccc(C)c(Cl)c2)c(OC)c1	none
COc1ccccc1N1CCN(C2CCN(Cc3c[nH]c4ccccc34)CC2)CC1	none
COc1ccc(N2CCN(Cc3ccsc3)CC2)cc1	Chlamy TAG active
O=C(c1ccccc1)c1coc2ccc(O)cc12	none
COc1ccc(CNC2CCCC2)cc1C	none
CC1CCCC(N2CCN(Cc3ccccc3)CC2)C1 (configuration not stated)	Chlamy TAG active
COc1ccccc1N1CCN(C2CCN(CC3CC4C=CC3C4)CC2)CC1 (configuration not stated)	Chlamy TAG active
COc1cc(CN2CCN(C3CCN(Cc4ccccc4)CC3)CC2)cc(OC)c1O	none
COc1ccccc1N1CCN(C2CCN(Cc3cccc(Cl)c3)CC2)CC1	Chlamy TAG active
COc1ccc(NC(=O)C(Cl)Cl)cc1Cl	none
O=C(CN1CCCCC1)Nc1ccccc1NC(=O)CN1CCCCC1	none
COc1ccc(CN(C)C2CCCCC2)cc1	Chlamy TAG active
CN1CCN(CC(O)COc2ccc(Cl)cc2Cl)CC1 (configuration not stated)	none
COc1cc2c(cc1OC)CN(Cc1ccc(N(C)C)cc1)CC2	none
COc1cc2c(cc1OC)CN(Cc1ccc(F)cc1)CC2	Chlamy TAG active
NC(=O)C1CCN(C(=O)c2ccc(CN3CCc4ccccc4C3)cc2)CC1	none

Assay outcomes from PubChem.
